Screening results as filed in PubChem BioAssay.
Sfp PPTase inh – Sfp phosphopantetheinyl transferase inhibition; Biochemical Sfp PPTase activity, qHTS; Potency, µM, hits mostly inhibitors; 310,000 compounds, 3.5% hits; AID 1490;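 also: the enzyme is Sfp with the accession as filed and its product quenches rhodamine fluorescence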
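Reaction rates are the 30-min fluorescence difference (ex 525, em 598 nm) in wells containing 15 nM Sfp, 5 uM rhodamine-CoA and 12.5 uM BHQ-2-YbbR at pH 7.6 with 10 mM MgCl2.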
JMJD2A Tudor – blocks the human JMJD2A Tudor domain. O75164. AlphaScreen JMJD2A-Tudor / H3K4me3 peptide binding. Potency, µM (titrated, usually from 114 µM), usual class: inhibitors. 390,000 compounds, 4.4% hits. AID 504339; also: nearly all actives have a fitted effect of over 50% in size
BAZ2B block – BAZ2B (human) inhibition; Q9UIF8; AlphaScreen BAZ2B-H3K14Ac peptide displacement; Potency, µM (doses to about 114 µM), actives largely listed as inhibitors; 360,000 compounds, 4.4% hits; also: nearly all actives have a fitted effect of over 60% in size
Target sequence (Q9UIF8 whole entry, looked up): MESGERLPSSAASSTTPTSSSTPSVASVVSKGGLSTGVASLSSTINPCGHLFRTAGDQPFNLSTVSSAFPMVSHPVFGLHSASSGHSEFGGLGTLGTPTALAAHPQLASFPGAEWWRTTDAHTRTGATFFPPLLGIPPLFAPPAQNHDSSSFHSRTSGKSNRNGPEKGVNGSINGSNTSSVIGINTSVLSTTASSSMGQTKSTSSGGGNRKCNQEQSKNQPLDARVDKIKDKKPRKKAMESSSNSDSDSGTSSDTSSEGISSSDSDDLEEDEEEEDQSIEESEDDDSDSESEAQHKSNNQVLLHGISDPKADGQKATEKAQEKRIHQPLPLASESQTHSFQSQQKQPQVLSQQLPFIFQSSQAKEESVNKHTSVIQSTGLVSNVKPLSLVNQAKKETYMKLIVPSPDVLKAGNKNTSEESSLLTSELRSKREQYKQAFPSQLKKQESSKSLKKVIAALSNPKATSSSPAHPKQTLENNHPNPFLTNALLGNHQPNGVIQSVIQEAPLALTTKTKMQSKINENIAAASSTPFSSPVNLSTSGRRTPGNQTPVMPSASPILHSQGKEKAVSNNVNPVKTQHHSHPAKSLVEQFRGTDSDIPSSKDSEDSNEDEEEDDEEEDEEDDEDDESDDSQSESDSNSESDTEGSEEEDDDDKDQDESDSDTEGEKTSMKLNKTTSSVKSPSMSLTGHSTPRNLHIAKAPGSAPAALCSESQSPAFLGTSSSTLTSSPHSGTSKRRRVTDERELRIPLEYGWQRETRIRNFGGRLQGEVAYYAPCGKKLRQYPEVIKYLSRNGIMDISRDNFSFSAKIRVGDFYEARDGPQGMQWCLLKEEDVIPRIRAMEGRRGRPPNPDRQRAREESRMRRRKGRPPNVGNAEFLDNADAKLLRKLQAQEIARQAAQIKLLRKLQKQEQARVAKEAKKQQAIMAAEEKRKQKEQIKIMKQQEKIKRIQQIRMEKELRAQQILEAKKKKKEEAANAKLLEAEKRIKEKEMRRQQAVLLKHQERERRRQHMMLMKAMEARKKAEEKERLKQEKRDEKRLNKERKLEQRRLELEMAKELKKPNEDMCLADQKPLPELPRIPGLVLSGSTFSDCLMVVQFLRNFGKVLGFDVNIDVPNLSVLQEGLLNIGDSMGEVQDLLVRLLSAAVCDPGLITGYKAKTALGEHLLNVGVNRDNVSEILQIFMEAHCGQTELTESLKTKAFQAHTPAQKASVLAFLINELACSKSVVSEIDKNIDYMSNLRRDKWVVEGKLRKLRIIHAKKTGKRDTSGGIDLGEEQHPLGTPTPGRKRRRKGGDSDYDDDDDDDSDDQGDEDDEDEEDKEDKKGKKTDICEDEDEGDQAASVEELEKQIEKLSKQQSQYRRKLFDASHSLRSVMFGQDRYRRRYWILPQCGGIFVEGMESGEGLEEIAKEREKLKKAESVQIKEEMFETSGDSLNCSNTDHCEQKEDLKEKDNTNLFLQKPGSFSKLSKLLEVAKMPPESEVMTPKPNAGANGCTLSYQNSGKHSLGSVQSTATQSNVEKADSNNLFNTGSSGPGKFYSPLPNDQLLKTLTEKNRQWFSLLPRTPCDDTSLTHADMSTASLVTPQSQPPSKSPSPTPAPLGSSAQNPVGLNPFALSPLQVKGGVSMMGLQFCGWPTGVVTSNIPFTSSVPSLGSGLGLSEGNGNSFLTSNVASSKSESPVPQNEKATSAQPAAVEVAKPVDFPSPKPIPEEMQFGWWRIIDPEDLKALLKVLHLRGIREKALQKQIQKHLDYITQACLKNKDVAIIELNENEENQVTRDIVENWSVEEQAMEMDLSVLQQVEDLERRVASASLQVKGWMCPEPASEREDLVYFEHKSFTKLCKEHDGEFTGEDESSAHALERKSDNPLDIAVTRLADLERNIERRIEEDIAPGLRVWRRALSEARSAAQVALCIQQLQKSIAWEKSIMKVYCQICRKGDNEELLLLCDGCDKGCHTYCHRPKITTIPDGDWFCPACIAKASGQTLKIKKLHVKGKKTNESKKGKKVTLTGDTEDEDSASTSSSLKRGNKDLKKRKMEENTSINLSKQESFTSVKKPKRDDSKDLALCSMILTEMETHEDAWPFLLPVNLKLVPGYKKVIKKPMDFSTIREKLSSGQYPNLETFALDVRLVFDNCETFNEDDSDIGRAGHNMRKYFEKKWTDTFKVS
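AlphaScreen luminescence quantifies BAZ2B engagement of H3K14Ac peptide; the protein and biotinylated peptide are both at 50 nM final, buffer PBS pH 7.4 with 0.01% Tween-20, all steps at room temperature.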
G9a block – inhibitors of human histone lysine methyltransferase G9a; Q96KQ7; G9a H3K9 monomethylation, AlphaScreen, 2 h; Potency, µM (doses to about 102 µM), actives largely listed as inhibitors; 350,000 compounds, 8.8% hits; also: nearly all actives have a fitted effect of over 75% in size
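Enzyme 20 nM + cpd, 15 min RT; add b-H3K9 pep 500 nM / SAM 20 uM; 2 h RT; anti-H3K9me1 Ab 0.5 ug/mL + SA donor / anti-rabbit acceptor beads 20 ug/mL each, 10 min; AlphaScreen read.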
12-LOX inh – ALOX12 (human) lipoxygenase inhibition. P18054. purified 12hLO, xylenol orange hydroperoxide absorbance. Potency, µM (series often up to 108 µM), most hits filed as inhibitors. 580,000 compounds, 1.1% hits
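Purified human 12hLO at 150 nM in 25 mM Hepes, 0.01% Triton X-100, pH 7.0, preincubated 15 min at room temperature with compound. Reaction started with 40 uM arachidonic acid, 30 min at room temperature. Hydroperoxide measured by Fe-xylenol orange, 573/405 nm absorbance ratio.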
HP1b chromo inh – blocks HP1-beta chromodomain binding to methylated histone tails; P83916; AlphaScreen HP1-beta / biotin-H3K9me3 peptide binding; Potency, µM (doses to about 114 µM), usual class: inhibitors; 390,000 compounds, 0.56% hits; AID 540317; also: nearly all actives have a fitted effect of over 70% in size
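HP1-beta protein (50 nM final) preincubated 30 min at room temperature with biotinylated H3(1-18)K9me3 peptide (50 nM) in PBS pH 7.4, 0.01% Tween-20, then compound added for 30 min. AlphaScreen streptavidin donor/nickel chelate acceptor beads (10 ug/mL final), 30 min dark, luminescence read.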
A number is an active result; i = inactive; ? = inconclusive; nt = no result shown; ! = not confirmed by another sample; [ ] = another dose, or the depositor's remark. The list is not random: actives were taken first. Their share in the collection is about 8.7%. Calls follow the shape of the dose curve; as a rule, active = well fitted curve in the direction sought with a large enough effect; inconclusive = small, poorly fitted or top-dose-only effect, or another doubt; inactive = no such curve, though single readings can be large; an effect the other way counts as inactive or inconclusive.

SMILES	Sfp PPTase inh	JMJD2A Tudor	BAZ2B block	G9a block	12-LOX inh	HP1b chromo inh
Cc1ccc([N+](=O)[O-])c(-c2n[nH]c(=S)n2-c2cccc(Cl)c2)c1	i	?	i	2µM	?	i
CCCCNC(=S)NC(C)(C)CO	i	i	i	11µM	?	i
CCN(CC)CCOC(=O)C1(c2ccc(OC)c(OC)c2)CCCC1	79µM	i	i	?	i	i
O=C(O)c1cn[nH]c1-n1cnnn1	i	?	i	50.1µM	i	i
O=C1CC(c2ccccc2OCc2ccc(F)cc2)c2cn[nH]c2N1 (stereo not drawn)	nt	nt	nt	nt	i	nt
CCOC(=O)C1(Cc2ccccc2C(F)(F)F)CCN(Cc2ccccn2)CC1	nt	nt	nt	nt	15.8µM	nt
O=S(=O)(Cc1ccccc1F)CC(O)c1ccccc1 (stereo not drawn)	nt	nt	nt	nt	i	nt
COC(=O)CCC(=O)OC1(C)C(=O)C2=CN(C(CO)CO)C(c3ccc(OC)cc3)=CC2=C(Br)C1=O (stereo not drawn)	i	nt	?	i[12.7 µM]	?	nt
CCOc1ccc(C(=O)Nc2cc(C)ccn2)cc1	i	12.6µM	i	?	?	i
CCNC(=S)Nc1ccc(N2CCCCC2)cc1	i	i	35µM	32µM	i	?
Cc1cccn2c(=O)cc(CSc3nnc(NC(=O)COc4ccccc4)s3)nc12	nt	56µM	28µM	i[12.7 µM]	?	i
O=C(O)c1ccc2cccnc2n1	i	7.08µM	28.2µM	35.5µM	?	?
CC(=O)Nc1nc2c(s1)CCc1ccccc1-2	i	i	i	i	i	i
O=C(O)CC1CCOCC1	nt	nt	nt	nt	i	nt
O=C(CCc1ccco1)NC1(C(=O)O)CCCCCC1	nt	nt	nt	nt	i	nt
CCOc1cc(C(=O)NC(=S)Nn2cnnc2)cc(OCC)c1OCC	i	?	i	25µM	?	i
Cc1ccc(O[C@H]2COCC[C@H]2NC(=O)CCc2nc3ccccc3[nH]2)cn1	nt	nt	nt	nt	i	nt
CN1C(=O)/C(=C/C=C2/CCCN2C)N(C)C1=S	79µM	i	?	nt	?	i
Cc1cccc(C2Nc3ccccc3C(=O)N2CCc2ccccc2)n1 (stereo not drawn)	i	i	i	i	i	i
N=C1/C(=C\c2ccc(-c3ccc(C(=O)O)cc3)o2)C(=O)N=C2SC=C(c3ccccc3)N12	31.6µM	14.1µM	4.47µM	nt	?	15.8µM
O=C(CN1CCCc2ccccc21)N/N=C/c1ccccc1O	i	i	i	i	i	i
N/C(COc1ccc2ccccc2c1)=N\O	nt	nt	nt	nt	i	nt
CNCc1ccc(OCc2cccc(Cl)c2)c(OC)c1	nt	nt	nt	nt	i	nt
COc1cccc(C(=O)NC(c2ccccc2)C2CCCC2)c1 (stereo not drawn)	i	22µM	i	i	i	i
COc1ccc(OCCC(=O)NCCN2CCOCC2)cc1	i	i	i	56µM	i	i
SMILES	Sfp PPTase inh	JMJD2A Tudor	BAZ2B block	G9a block	12-LOX inh	HP1b chromo inh
CCOC(=O)C(=CNc1cc(Cl)c(-c2ccco2)c(Cl)c1)C(=O)OCC	i	i	i	nt	?	i
CCCOc1ccc(CN2C[C@@H](CO)[C@H](c3ccncc3)C2)cc1	nt	nt	nt	nt	i	nt
CCOC(=O)C1CCCN(C(c2ccccn2)c2c(C)[nH]c3ccccc23)C1 (stereo not drawn)	45µM	i	i	1.4µM	?	i
CCOc1ccc(C(C)NC(=S)NCc2ccc(Cl)cc2)cc1 (stereo not drawn)	i	i	i	i	39.8µM	i
COc1ccc(/C=C/CN2CCC(n3nccc3NC(=O)C3CC3)CC2)cc1	i	i	i	i	25µM	i
CCOC(=O)c1c(C)[nH]c(C2=NNC(=Nc3ccc(OCC)cc3)SC2)c1C	79µM	56µM	50µM	?	?	?
COc1ccc(-n2nc3n(c2=O)CCN(Cc2ccsc2)C3)cc1	nt	nt	nt	nt	i[6.33 µM]	nt
C/C(=N\NC(=O)c1ccc(F)cc1)c1ccc(N2CCOCC2)cc1	i	i	i	i	i	i
Cc1cnc(CN2CCCC(C(=O)c3ccc4c5c(cccc35)CC4)C2)[nH]1 (stereo not drawn)	i	50.1µM	?	?	i	?
COc1ccc(/C=C/c2ccc3ccccc3n2)cc1OC	nt	nt	nt	nt	28µM	nt
COc1ccc(NC(=O)c2oc3ccccc3c2NC(=O)c2ccco2)c(OC)c1	25µM	i	i	i[2.33 µM]	i	i
CCOc1cc(C=C2C(=O)c3ccccc3C2=O)ccc1OCC(=O)Nc1ccc(C)cc1	i	i	i	i	i	i
NC(=O)CCC[C@H]1NC[C@@H]2C[C@H]1CN(Cc1ccccc1)C2	nt	nt	nt	nt	i	nt
O=c1cc(CN2CCN(S(=O)(=O)c3ccc4c(c3)OCCO4)CC2)c2ccc(O)cc2o1	i	i	i	50µM	?	i
Cc1cc(/C=C(/C#N)c2nc3ccccc3[nH]2)c(C)n1-c1cccc([N+](=O)[O-])c1	i	89.1µM	?	11.2µM	i	i
Cc1ccc(-c2nc3ccccc3s2)cc1NC(=O)c1ccccc1C	nt	nt	nt	nt	i	nt
COc1ccc(/C=C2\Cc3ccccc3C2=O)cc1Br	nt	nt	nt	nt	i	nt
COc1ccc(NC(=O)C/C(C)=N/NC(=O)C(=O)Nc2cccc(Cl)c2C)c(OC)c1	i	i	i	56.2µM	i	i
NC(=O)C(Sc1ccc2c(c1)OCCCO2)c1ccccc1 (stereo not drawn)	nt	nt	nt	nt	i	nt
O=C(OCC(=O)N1N=C(c2ccc(Cl)cc2)CC1c1ccco1)c1cncc(Br)c1 (stereo not drawn)	nt	?	nt	nt	7.9µM	i
CCn1c(SC)nnc1C1CCN(S(=O)(=O)c2ccc(OC)cc2)CC1	i	i	i	i	i	i
O=C(Cc1ccc(Br)cc1)N1CCN(C(=O)c2ccccc2)CC1	nt	i	i	i[2.33 µM]	i	i
O=C(O)c1cc(-c2ccco2)nc2ccc(Br)cc12	13µM!	13µM!	i	3.5µM	16µM!	56µM!
CC(=O)c1cccc(CN2CCCC(C(=O)c3ccc4c(c3)OCO4)C2)c1 (stereo not drawn)	i	i	i	nt	i	i
Cc1ccc[n+](C2C(c3ccc([N+](=O)[O-])cc3)C(C#N)=C([S-])NC2(O)C2CC2)c1 (stereo not drawn)	25µM	i	?	16µM	i	i
SMILES	Sfp PPTase inh	JMJD2A Tudor	BAZ2B block	G9a block	12-LOX inh	HP1b chromo inh
O=S(=O)(c1ccc2ccccc2c1)N1CCN(c2nc3ccccc3o2)CC1	nt	nt	nt	nt	i	nt
CCn1c(C(C)NC(=O)c2cccc(C)c2)n[nH]c1=S (stereo not drawn)	i	i	i	45µM	i	i
COCCN=c1scc(-c2cccs2)n1/N=C(\C)c1ccco1	i	50.1µM	10µM	31.6µM	i	?
CCOC(=O)c1c(CSc2nc(C)cc(C)c2C#N)n(C)c2cc(Br)c(OC(C)=O)cc12	i	i	i	i	i	i
COc1ccc(CNc2ncnc3c2CN(C2CCCNC2)C(=O)CN3C)cc1 (stereo not drawn)	nt	nt	nt	nt	i[6.33 µM]	nt
CCC(=O)N(Cc1ccc(S(N)(=O)=O)cc1)C1CC(=O)N(c2ccc(OC)cc2)C1=O (stereo not drawn)	i	i	i	8.91µM	i	i
Cc1ccc(C(=O)NC(=S)c2c(C)cc3ccccn23)cc1	nt	nt	nt	nt	7.9µM	nt
O=C(NCc1ccco1)c1cccc(NC(=O)c2ccco2)c1	i	i	i	56µM	i	i
c1ccc(Sc2ccccn2)cc1	nt	i	nt	nt	?	i
